# Measured values reported in PubChem BioAssay.
# Calls of active or inactive are those of the source.
# What was measured:
# [1] = binders of probe aFSTL3 on microarray, primary screen, stem cell growth factor project, biochemical, small-molecule microarray, fluorescence 635/667 (AID 1064); settings: higher = more signal;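 note: measures binding of the biotinylated anti-FSTL3 antibody to printed compounds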
# [2] = binders from COS7 lysate, DM2A8 probe, primary screen, torsin A project, cell lysate, small-molecule microarray, fluorescence 635/667 (AID 1065); settings: higher = more signal, COS7 lysate expressing mutant human TOR1A
# [3] = binders of probe aFGF2 on microarray, primary screen, stem cell growth factor project, biochemical, small-molecule microarray, fluorescence 635/667 (AID 1067); settings: higher = more signal;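 note: measures binding of biotinylated aFGF2 protein to printed compounds on slides; z-score merges feature fluorescence and signal-to-noise across triplicate slides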
# [4] = binders of probe aFGF10 on microarray, primary screen, stem cell growth factor project, biochemical, small-molecule microarray, fluorescence 635/667 (AID 1071); settings: higher = more signal;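 note: score merges 667 nm spot intensity and signal to noise from triplicate slides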
# [5] = target: Neurogenic locus notch homolog protein 2 (Homo sapiens) (UniProt Q04721); assay: Notch2 binders on small-molecule microarrays, primary screen, biochemical, small-molecule microarray, 635 nm fluorescence, stem cell growth factors (AID 1073); settings: Notch2 binding, higher = more signal
# [6] = target: Pro-neuregulin-1, membrane-bound isoform (Homo sapiens) (UniProt Q02297); assay: NRG1 binders on small-molecule microarrays, primary screen, psychiatric disease protein project, biochemical, small-molecule microarray, fluorescence 635/667 (AID 1075); settings: NRG1 binding, 635 nm fluorescence, higher = more signal;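 note: score combines 667 nm spot fluorescence with signal to noise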
# [7] = tested on: Neuregulin-1 EGF-like domain; assay: binders of neuregulin-1 EGF-like domain, primary screen, biochemical, small-molecule microarray, 635 nm fluorescence (AID 1081); settings: small-molecule microarray binding, higher = more signal;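 note: binding of the protein to compounds printed on small-molecule microarray slides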
# [8] = FRG1 promoter luciferase signal modulators, primary screen, FRG1 inhibition for FSHD, cell-based, C2C12 myotubes, firefly/Renilla luciferase, luminescence (AID 1084); settings: higher = more signal, called active from +8 up or from −8 down
# [9] = binders of probe aFST on microarray, primary screen, stem cell growth factor project, biochemical, small-molecule microarray, fluorescence 635/667 (AID 1086); settings: higher = more signal;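 note: score merges 667 nm fluorescence with signal-to-noise of each printed compound spot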
# [10] = binders of probe aHhip on microarray, primary screen, stem cell growth factor project, biochemical, small-molecule microarray, fluorescence 635/667 (AID 1087); settings: higher = more signal;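 note: score merges spot fluorescence at 667nm with spot signal to noise ratio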
# [11] = tested on: PRMT1 (protein arginine N-methyltransferase 1); assay: PRMT1 binders on small-molecule microarrays, primary screen, biochemical, small-molecule microarray, 635 nm fluorescence (AID 1088); settings: small-molecule microarray binding, higher = more signal;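 note: binding of Prmt1 protein to compounds spotted on small-molecule microarray slides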
# [12] = yeast growth modulation, basal conditions, primary screen, YJM789 clinical isolate, OD600, 24 h (AID 1089);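 note: growth of clinical yeast isolate S. cerevisiae YJM 789 seeded 1000 cells per well; test concentration not given here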; settings: S. cerevisiae YJM789 growth, higher = more signal, called active from +8 up or from −8 down
# [13] = fission yeast growth modulation, primary screen, strain 972, OD600, 24 h, no modulator (AID 1090);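 note: basal condition with compound alone and no growth modifier present; test concentration not given here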; settings: S. pombe 972 growth, higher = more signal, called active from +8 up or from −8 down
# [14] = S. cerevisiae growth modulation with rapamycin, primary screen, strain BY4716, OD600, 96 h (AID 1091); settings: higher = more signal, called active from +8 up or from −8 down; note: test concentration not given here
# [15] = target: Torsin-1A-interacting protein 2 (Homo sapiens) (UniProt Q8NFQ8); assay: LULL1 binders on small-molecule microarray, primary screen, cell lysate, human LULL1 lysate, 635/667 nm fluorescence (AID 1092); settings: hLULL1 lysate binding, 635 nm fluorescence, higher = more signal;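 note: probe is lysate of COS7 cells overexpressing human LULL1; score merges per-feature 667 nm fluorescence with signal-to-noise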
# [16] = E. coli growth modulation, two-sided OD650, primary screen, E. coli filamentation project, strain DRC41, 24 h (AID 1093); settings: OD650, 24 h, higher = more signal, called active from +8 up or from −8 down;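 note: MC1000 strain lacking acrAB efflux and sulA so SOS filamentation is blocked; test concentration not given here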
# [17] = small-molecule microarray binders of probe aLefty2, primary screen, biochemical, biotinylated probe, 635/667 nm fluorescence (AID 1094); settings: higher = more signal;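 note: score merges spot fluorescence near 667 nm with spot signal-to-noise ratio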
# [18] = tested on: Noggin (protein binding on small-molecule microarray); assay: Noggin binders on small-molecule microarray, primary screen, biochemical, 635/667 nm fluorescence (AID 1095); settings: 635 nm fluorescence, higher = more signal;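 note: score merges 667 nm feature fluorescence with signal to noise over triplicate slides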
# [19] = target: Neurogenic locus notch homolog protein 3 (Homo sapiens) (UniProt Q9UM47); assay: NOTCH3 binders on small-molecule microarray, primary screen, biochemical, 635/667 nm fluorescence (AID 1096); settings: NOTCH3 binding, 635 nm fluorescence, higher = more signal
# [20] = small-molecule microarray binders of probe aEGFR, primary screen, biochemical, biotinylated probe, 635/667 nm fluorescence (AID 1097); settings: higher = more signal;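 note: probe is a biotinylated anti-EGFR antibody binding compounds printed on slides; score combines fluorescence near 667 nm and signal to noise of each spot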
# Neurogenic locus notch homolog protein 2 (Homo sapiens), sequence (Q04721 whole entry, looked up, canonical isoform): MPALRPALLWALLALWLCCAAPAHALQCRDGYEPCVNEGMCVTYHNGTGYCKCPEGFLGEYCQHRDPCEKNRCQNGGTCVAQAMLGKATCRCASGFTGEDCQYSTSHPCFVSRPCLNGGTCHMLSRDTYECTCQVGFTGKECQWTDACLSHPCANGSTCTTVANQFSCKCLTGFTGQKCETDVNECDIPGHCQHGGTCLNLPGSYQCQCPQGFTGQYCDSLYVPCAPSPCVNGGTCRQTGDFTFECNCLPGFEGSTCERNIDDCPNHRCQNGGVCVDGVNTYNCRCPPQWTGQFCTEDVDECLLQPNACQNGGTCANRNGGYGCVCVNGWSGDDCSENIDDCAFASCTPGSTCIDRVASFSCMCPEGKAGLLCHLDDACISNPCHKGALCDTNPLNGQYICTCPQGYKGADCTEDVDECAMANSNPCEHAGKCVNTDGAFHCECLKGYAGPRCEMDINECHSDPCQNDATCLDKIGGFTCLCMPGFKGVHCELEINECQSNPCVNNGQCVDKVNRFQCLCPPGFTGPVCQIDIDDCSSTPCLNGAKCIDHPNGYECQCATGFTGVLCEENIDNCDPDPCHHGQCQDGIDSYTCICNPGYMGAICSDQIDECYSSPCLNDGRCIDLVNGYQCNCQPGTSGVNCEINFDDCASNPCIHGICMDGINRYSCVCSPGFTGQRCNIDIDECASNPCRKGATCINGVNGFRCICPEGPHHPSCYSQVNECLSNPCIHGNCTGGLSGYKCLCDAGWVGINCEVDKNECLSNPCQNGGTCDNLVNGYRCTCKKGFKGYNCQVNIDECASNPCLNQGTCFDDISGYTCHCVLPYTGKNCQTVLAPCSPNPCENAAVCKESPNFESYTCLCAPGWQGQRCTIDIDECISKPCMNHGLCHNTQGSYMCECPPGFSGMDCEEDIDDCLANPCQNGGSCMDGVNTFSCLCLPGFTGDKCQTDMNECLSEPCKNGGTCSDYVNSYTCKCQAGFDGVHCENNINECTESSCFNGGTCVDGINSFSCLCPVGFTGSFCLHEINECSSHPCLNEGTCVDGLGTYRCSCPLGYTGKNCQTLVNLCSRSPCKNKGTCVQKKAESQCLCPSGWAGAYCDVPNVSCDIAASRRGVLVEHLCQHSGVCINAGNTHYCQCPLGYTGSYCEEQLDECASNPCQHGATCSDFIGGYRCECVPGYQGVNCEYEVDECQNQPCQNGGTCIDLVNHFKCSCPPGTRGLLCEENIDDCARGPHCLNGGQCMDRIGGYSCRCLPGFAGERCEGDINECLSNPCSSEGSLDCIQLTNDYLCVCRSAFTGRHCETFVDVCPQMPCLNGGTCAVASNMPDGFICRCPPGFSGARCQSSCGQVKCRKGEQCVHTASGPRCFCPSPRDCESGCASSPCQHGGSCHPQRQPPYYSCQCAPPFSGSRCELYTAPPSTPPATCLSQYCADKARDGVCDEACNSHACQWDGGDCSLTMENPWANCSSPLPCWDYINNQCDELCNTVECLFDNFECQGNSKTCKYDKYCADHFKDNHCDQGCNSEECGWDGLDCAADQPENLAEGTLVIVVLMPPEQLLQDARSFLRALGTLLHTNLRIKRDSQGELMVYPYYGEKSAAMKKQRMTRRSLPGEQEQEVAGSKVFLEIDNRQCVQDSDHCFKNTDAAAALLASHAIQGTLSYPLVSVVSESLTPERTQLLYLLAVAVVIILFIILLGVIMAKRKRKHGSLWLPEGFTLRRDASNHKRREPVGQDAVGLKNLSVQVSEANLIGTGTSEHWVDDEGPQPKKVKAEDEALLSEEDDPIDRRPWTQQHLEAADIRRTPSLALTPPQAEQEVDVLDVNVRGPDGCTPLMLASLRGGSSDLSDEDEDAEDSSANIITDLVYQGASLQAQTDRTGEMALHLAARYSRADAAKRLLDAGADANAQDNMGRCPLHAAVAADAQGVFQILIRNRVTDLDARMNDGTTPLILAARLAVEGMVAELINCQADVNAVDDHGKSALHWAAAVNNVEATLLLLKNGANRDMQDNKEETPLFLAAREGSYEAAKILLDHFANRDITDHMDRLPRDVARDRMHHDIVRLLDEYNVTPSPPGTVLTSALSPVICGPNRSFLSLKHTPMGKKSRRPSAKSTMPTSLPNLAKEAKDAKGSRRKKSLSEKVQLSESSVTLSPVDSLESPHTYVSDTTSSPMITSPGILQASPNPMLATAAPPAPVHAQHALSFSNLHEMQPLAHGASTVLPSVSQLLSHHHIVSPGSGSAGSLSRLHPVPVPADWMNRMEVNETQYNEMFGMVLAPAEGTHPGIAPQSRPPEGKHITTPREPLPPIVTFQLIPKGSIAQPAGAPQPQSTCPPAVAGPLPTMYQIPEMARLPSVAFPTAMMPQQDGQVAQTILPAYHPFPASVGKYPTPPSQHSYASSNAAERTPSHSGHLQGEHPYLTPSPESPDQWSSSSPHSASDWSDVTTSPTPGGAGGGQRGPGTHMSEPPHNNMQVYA
# Neurogenic locus notch homolog protein 3 (Homo sapiens), sequence (Q9UM47 whole entry, looked up): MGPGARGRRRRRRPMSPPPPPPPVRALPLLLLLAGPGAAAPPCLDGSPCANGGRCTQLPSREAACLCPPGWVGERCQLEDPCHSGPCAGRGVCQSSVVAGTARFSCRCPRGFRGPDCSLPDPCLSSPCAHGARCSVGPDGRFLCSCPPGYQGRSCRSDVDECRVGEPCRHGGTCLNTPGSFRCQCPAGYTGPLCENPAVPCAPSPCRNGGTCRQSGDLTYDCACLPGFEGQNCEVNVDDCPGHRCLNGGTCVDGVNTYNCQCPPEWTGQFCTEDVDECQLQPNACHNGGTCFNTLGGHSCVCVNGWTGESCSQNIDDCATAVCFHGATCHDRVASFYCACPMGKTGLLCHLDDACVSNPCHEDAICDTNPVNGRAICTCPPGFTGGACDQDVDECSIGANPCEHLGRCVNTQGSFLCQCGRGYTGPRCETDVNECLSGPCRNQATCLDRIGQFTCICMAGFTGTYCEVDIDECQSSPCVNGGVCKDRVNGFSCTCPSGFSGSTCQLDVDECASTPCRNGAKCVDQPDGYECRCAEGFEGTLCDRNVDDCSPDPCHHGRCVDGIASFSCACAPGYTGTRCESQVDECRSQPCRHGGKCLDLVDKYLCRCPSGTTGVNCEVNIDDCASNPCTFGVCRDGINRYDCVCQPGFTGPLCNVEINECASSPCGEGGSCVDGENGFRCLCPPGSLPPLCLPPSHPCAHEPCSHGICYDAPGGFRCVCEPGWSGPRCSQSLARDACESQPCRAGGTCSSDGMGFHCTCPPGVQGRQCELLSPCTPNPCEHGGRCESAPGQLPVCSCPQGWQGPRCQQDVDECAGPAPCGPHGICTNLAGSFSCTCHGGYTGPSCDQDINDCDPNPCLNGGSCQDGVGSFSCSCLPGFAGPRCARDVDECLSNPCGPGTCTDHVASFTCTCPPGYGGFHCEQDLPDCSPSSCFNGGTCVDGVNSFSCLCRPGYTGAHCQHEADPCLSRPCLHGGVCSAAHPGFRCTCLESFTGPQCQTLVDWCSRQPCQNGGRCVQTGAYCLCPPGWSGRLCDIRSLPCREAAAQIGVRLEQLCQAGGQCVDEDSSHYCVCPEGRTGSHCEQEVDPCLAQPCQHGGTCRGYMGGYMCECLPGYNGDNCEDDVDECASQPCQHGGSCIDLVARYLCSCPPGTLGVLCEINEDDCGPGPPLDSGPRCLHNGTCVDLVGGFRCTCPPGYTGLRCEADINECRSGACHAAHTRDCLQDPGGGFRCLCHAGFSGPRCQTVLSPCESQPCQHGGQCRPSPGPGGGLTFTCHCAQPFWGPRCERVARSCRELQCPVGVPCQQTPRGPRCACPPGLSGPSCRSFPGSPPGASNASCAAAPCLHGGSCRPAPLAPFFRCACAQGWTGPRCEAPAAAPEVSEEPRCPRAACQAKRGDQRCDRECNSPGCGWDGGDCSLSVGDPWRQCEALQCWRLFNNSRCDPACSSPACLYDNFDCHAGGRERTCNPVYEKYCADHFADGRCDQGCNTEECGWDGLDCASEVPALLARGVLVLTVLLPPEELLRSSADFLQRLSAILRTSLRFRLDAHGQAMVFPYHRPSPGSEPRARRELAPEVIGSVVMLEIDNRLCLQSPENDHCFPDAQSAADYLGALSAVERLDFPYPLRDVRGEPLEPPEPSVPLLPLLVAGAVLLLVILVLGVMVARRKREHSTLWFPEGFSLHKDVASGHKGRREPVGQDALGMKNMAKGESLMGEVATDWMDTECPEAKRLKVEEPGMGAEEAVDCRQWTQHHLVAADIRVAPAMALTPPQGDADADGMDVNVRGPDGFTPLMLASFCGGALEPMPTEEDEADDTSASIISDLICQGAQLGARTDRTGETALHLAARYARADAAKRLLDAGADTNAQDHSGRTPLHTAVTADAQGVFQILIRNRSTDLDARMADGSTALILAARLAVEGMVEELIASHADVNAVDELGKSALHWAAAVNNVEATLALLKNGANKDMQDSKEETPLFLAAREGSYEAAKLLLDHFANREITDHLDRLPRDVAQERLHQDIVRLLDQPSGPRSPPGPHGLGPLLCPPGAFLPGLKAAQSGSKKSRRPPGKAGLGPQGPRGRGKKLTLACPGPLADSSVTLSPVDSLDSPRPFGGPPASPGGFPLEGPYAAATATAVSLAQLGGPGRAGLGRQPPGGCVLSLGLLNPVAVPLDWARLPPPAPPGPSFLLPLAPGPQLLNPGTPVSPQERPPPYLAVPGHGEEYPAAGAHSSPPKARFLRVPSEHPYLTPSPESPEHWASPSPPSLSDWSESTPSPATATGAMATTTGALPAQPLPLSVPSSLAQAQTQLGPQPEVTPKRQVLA
Structure (SMILES),composite z-score [1],composite z-score [2],composite z-score [3],composite z-score [4],composite z-score [5],composite z-score [6],composite z-score [7],z-score [8],composite z-score [9],composite z-score [10],composite z-score [11],z-score [12],z-score [13],z-score [14],composite z-score [15],z-score [16],composite z-score [17],composite z-score [18],composite z-score [19],composite z-score [20]
C=CCN1C(=O)[C@@]2(O[C@@H](CCO)[C@H]([Si](C)(C)c3ccc(OC)cc3)[C@H]2C)c2cc(N(C=O)c3ccccc3)ccc21,0.156,0.24,-0.125,0.461,0.555,0.657,0.904,-1.06 (inactive),0.143,0.154,1.11,0.551 (inactive),-0.67 (inactive),21 (active),0.586,1.85 (inactive),0.0183,0.366,0.259,-0.0304
O=C1c2ccccc2C(=O)c2cc([C@H]3Oc4ccccc4S(=O)(=O)N4CCC[C@@H]34)ccc21,0.238,-0.845,-0.128,-0.639,-1.09,-0.926,-1.64,-0.933 (inactive),-0.167,-0.353,-1.02,-1.31 (inactive),-1.33 (inactive),-0.462 (inactive),-0.629,2.81 (inactive),-0.276,-0.566,-0.259,-0.196
COCCOC(=O)N1C(=O)[C@@]2(c3cc(C#CCCO)ccc31)[C@H](c1ccccc1OCCO)N1[C@H](c3ccccc3)[C@H](c3ccccc3)OC(=O)[C@H]1[C@@H]2C(=O)NC[C@H](O)c1ccccc1,-0.138,2.15,-0.105,0.365,0.3,1.12,1.06,-2.36 (inactive),0.555,0.0623,1.56,-0.524 (inactive),-1.14 (inactive),2.23 (inactive),1.29,3.51 (inactive),-0.0898,1.71,0.99,0.0533
NC(=O)N1C(=O)C2C(C1=O)C1C=C(c3ccc(CO)cc3)C2C(C2CC2)N1Cc1cc2c(cc1Br)OCO2 (stereo not given),0.567,0.778,-0.105,-0.277,-0.204,0.976,0.887,-2.01 (inactive),0.0417,-0.0237,0.364,-0.779 (inactive),-3.29 (inactive),-1.32 (inactive),1.86,1.19 (inactive),0.0834,0.176,0.623,-0.0975
C=CCNC(=O)[C@H]1[C@@H]2C(=O)O[C@@H](c3ccccc3)[C@@H](c3ccccc3)N2[C@@H](c2ccc(OCCO)cc2)[C@]12C(=O)Nc1ccc(C#CCCO)cc12,0.268,1.14,-0.0901,-0.168,-0.23,1.08,1.15,-4.1 (inactive),0.219,-0.0994,1.57,0.443 (inactive),-1.91 (inactive),2.38 (inactive),2.42,2.71 (inactive),-0.148,0.292,0.73,-0.087
COc1ccc(C#Cc2ccc3c(c2)[C@]2(C(=O)N3)[C@H](c3ccc(O)cc3)N3[C@H](c4ccccc4)[C@H](c4ccccc4)OC(=O)[C@H]3[C@@H]2C(=O)N2CCN(c3ncccn3)CC2)cc1,0.286,1.31,-0.0625,0.0869,1.19,1.64,0.892,-0.36 (inactive),0.252,0.186,1.18,0.478 (inactive),-1.84 (inactive),2.15 (inactive),2.01,1.99 (inactive),0.0708,-0.0098,0.536,-0.0854
CCCC[C@@H](O)C1=C(C)C[C@H]2C(=O)N(C)C(=O)[C@H]2[C@H]1CO,-0.275,-0.305,-0.12,0.469,0.109,0.11,-0.0165,-0.645 (inactive),-0.176,-0.318,0.54,-0.219 (inactive),-1.6 (inactive),-1.19 (inactive),1.31,2.68 (inactive),-0.328,1.09,0.352,-0.21
CC(C)C(CO)N1C(=O)[C@@H]2[C@H]3C(=O)OCC=C[C@H]3OC23C=CCN(Cc2ccccc2)C(=O)[C@@H]13 (stereo not given in full),-0.302,-0.438,-0.116,-0.307,-0.834,-0.72,-0.386,-0.699 (inactive),-0.361,-0.0994,-0.462,-0.899 (inactive),-0.742 (inactive),-1.06 (inactive),-1.04,2.08 (inactive),-0.238,-0.282,-0.316,-0.287
C=CCNC(=O)[C@@H]1[C@H]2C(=O)O[C@H](c3ccccc3)[C@H](c3ccccc3)N2[C@H](c2ccc(O)cc2)[C@@]12C(=O)N(C(=O)OCCOC)c1ccc(C#Cc3ccc(OC)cc3)cc12,-0.828,0.974,-0.0761,0.856,1.34,1.41,1.16,-0.374 (inactive),0.316,-0.0994,1.55,0.342 (inactive),0.1 (inactive),2.6 (inactive),2.08,2.2 (inactive),-0.111,0.605,1.12,-0.0674
O=C1O[C@H](c2ccccc2)[C@H](c2ccccc2)N2[C@H]1[C@@H](C(=O)Nc1nc3ccccc3s1)[C@]1(C(=O)Nc3ccc(C#CCCO)cc31)[C@H]2c1ccccc1OCCO,-0.246,1.25,-0.038,0.502,1.35,1.69,1.06,-1.51 (inactive),0.599,0.0757,1.47,0.764 (inactive),-1.98 (inactive),2.62 (inactive),2.85,2.96 (inactive),0.0459,0.244,0.912,0.0381
COC(=O)C1=CC(CCCO)=CC(C2CC2)N(Cc2cc3c(cc2Br)OCO3)C=C1C(=O)OC (stereo not given),1.74,2.08,-0.0656,-0.435,0.728,2.22,1.3,-0.0234 (inactive),0.796,-0.0645,1.54,-1.04 (inactive),-2.22 (inactive),-1.23 (inactive),3,-0.741 (inactive),0.392,-0.705,0.647,0.0821
C=C(COC)C(=O)CC[C@H](OC(=O)c1ccccc1-c1ccccc1C(=O)O)c1ccccc1OCCO,0.181,0.607,-0.129,0.247,-0.453,0.867,0.761,-0.621 (inactive),-0.0824,-0.16,1.56,-0.0355 (inactive),-1.37 (inactive),-1.08 (inactive),1.13,1.4 (inactive),-0.235,0.877,0.385,-0.155
C=C(CCCC)/C(=C/C[C@H](OC(=O)c1ccncc1)c1ccc(CO)o1)c1cnc2ccccc2c1,-0.408,0.536,-0.0332,0.941,1.41,-0.185,1.04,-0.587 (inactive),0.761,0.265,1.56,3.23 (inactive),-1.99 (inactive),-0.516 (inactive),1.89,0.74 (inactive),-0.0102,1.19,1.09,0.0221
C=CCC(OC(C)=O)[C@@H]1[C@@H](N(Cc2ccc(-c3cccc(C(F)(F)F)c3)o2)C(=O)c2ccc(-c3ccccc3)cc2)c2cc(OCCCO)ccc2N1C(=O)Cc1ccc(OC)cc1 (stereo not given in full),0.365,-0.338,-0.1,-0.394,-0.654,-0.61,-0.663,-0.981 (inactive),0.258,-0.0324,-0.305,-0.933 (inactive),-1.88 (inactive),-0.82 (inactive),-0.0364,1.84 (inactive),0.0236,-0.475,-1.16,-0.191
COCCOC(=O)N1C(=O)[C@@]2(c3cc(C#CCNC(N)=O)ccc31)[C@H](c1ccccc1OCCO)N1[C@H](c3ccccc3)[C@H](c3ccccc3)OC(=O)[C@H]1[C@@H]2C(=O)Nc1nc2ccccc2s1,0.171,1.05,-0.0893,0.158,0.931,0.582,0.627,1.18 (inactive),0.986,0.0623,1.28,0.314 (inactive),-0.364 (inactive),1.99 (inactive),1.58,2.67 (inactive),0.136,0.345,0.799,-0.0732
O=C(N1CCCCC1)[C@@]1(Cc2ccccc2)N=C(c2ccc(OCCCO)cc2)O[C@H]1c1ccccc1,0.994,2,0.103,0.235,1.58,1.05,1.02,-3.21 (inactive),1.52,-0.146,1.18,-0.997 (inactive),-2.65 (inactive),4.43 (inactive),2.99,0.668 (inactive),0.429,0.368,0.966,0.293
CC(C)CCC[C@@H](C)[C@H]1CC[C@@]2(C)C3=C(CC[C@]12C)[C@@]1(C)CC[C@H](OC(=O)CCl)C(C)(C)C1CC3 (stereo not given in full),-0.503,0.331,-0.0787,0.422,0.753,0.0429,0.59,-0.0513 (inactive),0.104,-0.0237,-0.132,-0.0688 (inactive),-0.178 (inactive),-0.208 (inactive),0.424,3.26 (inactive),-0.145,0.44,0.847,0.0143
COCCOC(=O)N1C(=O)[C@@]2(c3cc(C#CC4(O)CCCCCC4)ccc31)[C@H](c1ccccc1OCCO)N1[C@H](c3ccccc3)[C@H](c3ccccc3)OC(=O)[C@H]1[C@@H]2C(=O)Nc1nc2ccccc2s1,-0.172,1.05,0.0359,0.659,1.11,0.41,1.26,1.54 (inactive),0.325,-0.121,1.55,2.04 (inactive),-0.312 (inactive),3.94 (inactive),2.09,2.69 (inactive),0.0498,0.724,1.09,0.0403
CC(C)(C)OC(=O)CC[C@@]12N=C(c3ccc(OCCCO)cc3)O[C@@H]1c1ccccc1CN(Cc1ccccc1)C2=O,0.265,0.141,-0.0118,0.294,0.549,0.391,1.14,-4.73 (inactive),0.419,-0.069,1.56,1.44 (inactive),-3.05 (inactive),6.17 (inactive),2.49,1.36 (inactive),-0.0664,1.62,0.981,-0.103
